Bioassay records deposited in PubChem BioAssay by The Scripps Research Institute Molecular Screening Center.
SMARCA2 act: SMARCA2 (BRM) function activators, primary screen, cell-based, luminescence, high throughput; MG213 cells, MMTV-luciferase reporter, dexamethasone, overnight; AID 652017, 2013; actives 1% (n = 370,000); activation, % at 9.1 µM; in the data active means activation above about 7.8%;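 further: 0% = vehicle wells and 100% = reference activator wells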
hgDAF-12 ag: H. glycines DAF-12 receptor agonists, primary screen, cell-based, luminescence, HEK293, GAL4 fusion, UAS-luciferase. Nuclear hormone receptor DAF-12 (Heterodera glycines), GAL4 fusion. HEK293 GAL4-hgDAF12 UAS-luciferase reporter, agonist luminescence; normalized to butyrate control. activation, % at 6.8 µM. actives 1.8% (n = 370,000). AID 687014, 2013;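 active means activation above a cutoff set at the mean of all screened compounds plus 3 SD, cut at about 10% in these data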;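 further: 0% = DMSO wells and 100% = sodium butyrate wells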
DAX1 StAR inh: DAX1 (NR0B1) inhibitors on StAR promoter, primary screen, cell-based, luminescence, SF-1 (NR5A1), full-length DAX-1; HEK293T StAR-luciferase reporter, SF-1/DAX-1 repression relief; inhibition, % at 6.8 µM; actives 1.1% (n = 370,000); AID 652010, 2013;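 active means inhibition above the mean over all tested compounds plus 3 SD, cut at about 3.6% in these data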;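 further: 0% = DAX-1 cells with DMSO and 100% = cells lacking DAX-1 with DMSO; higher inhibition means more luminescence from relief of DAX-1 repression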
hcDAF12 agonist: H. contortus DAF-12 nuclear receptor activators, primary screen, cell-based, luminescence, HEK293, lit1-tk-luc reporter; activation, % at 6.8 µM; actives 1.4% (n = 370,000); HEK293 hcDAF-12 lit1-tk-luc reporter; 0% DMSO, 100% Δ7-dafachronic acid; AID 652067, 2013;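 active means activation above the mean of all tested compounds plus 3 SD, cut at about 5.5% in these data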;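 further: 100% = response to 3 µM Δ7-dafachronic acid high control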
ssDAF-12 act: S. stercoralis DAF-12 nuclear receptor activators, primary screen, cell-based, luminescence, HEK293, GRIP1 co-expression, lit1-tk-luc; HEK293 ssDAF-12/GRIP1 lit1-tk-luc reporter; % of 3 µM dafachronic acid response; Nuclear hormone receptor DAF-12 (Strongyloides stercoralis); AID 652126, 2013; activation, % at 6.8 µM; actives 1% (n = 370,000);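 active means activation above the mean over all tested compounds plus 3 SD, cut at about 0.9% in these data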;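 further: 0% = DMSO-only wells and 100% = 3 µM delta7-dafachronic acid wells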
LXR ag: LXR agonists, Gal4 luciferase reporter, confirmation, counter-screen for hcDAF-12 agonist project, cell-based, luminescence, HEK293, H. contortus campaign; HEK293 Gal4-LXR tk-luc reporter, 24 h; normalized: DMSO 0%, positive control 100%; activation, % at 6.8 µM; shares compounds with hcDAF12 agonist; 3,400 tested, under 10 active;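 active means mean percent activation of the reporter above a cutoff set as the average over tested compounds plus their standard deviation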
Target sequence (P55055 whole entry, looked up, the tested form may be a part): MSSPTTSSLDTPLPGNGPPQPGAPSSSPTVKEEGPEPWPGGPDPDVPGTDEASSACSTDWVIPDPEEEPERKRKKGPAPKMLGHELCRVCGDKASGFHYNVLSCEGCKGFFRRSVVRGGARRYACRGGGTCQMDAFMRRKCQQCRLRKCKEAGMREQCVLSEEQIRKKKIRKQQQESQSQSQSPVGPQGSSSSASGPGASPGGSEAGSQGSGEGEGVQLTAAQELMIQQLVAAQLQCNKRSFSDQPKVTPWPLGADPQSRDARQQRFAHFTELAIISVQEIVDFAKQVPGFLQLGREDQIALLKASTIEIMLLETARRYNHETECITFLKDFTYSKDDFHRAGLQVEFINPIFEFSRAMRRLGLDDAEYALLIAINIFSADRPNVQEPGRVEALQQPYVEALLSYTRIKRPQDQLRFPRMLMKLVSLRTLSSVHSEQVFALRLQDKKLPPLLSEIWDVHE
hcDAF12 ag: H. contortus DAF-12 receptor agonists, confirmation, cell-based, luminescence, HEK293, lit1-tk-luc, triplicate. actives 61% (n = 3,400). AID 743032, 2013. shares compounds with hcDAF12 agonist. activation, % at 6.8 µM. HEK293 hcDAF-12 lit1-tk-luc reporter; % of Δ7-dafachronic acid response;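 active means mean activation across triplicate tests above the threshold derived from the earlier primary screen, cut at about 5.5% in these data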;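 further: 0% = DMSO only wells and 100% = 3 µM Δ7-dafachronic acid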
* hit, by the source's call; . = no result shown. Only some compounds are listed: those with a hit (about 4.2% of all), similar ones and a draw of the others.

SMILES	SMARCA2 act	hgDAF-12 ag	DAX1 StAR inh	hcDAF12 agonist	ssDAF-12 act	LXR ag	hcDAF12 ag
C=C1[C@H](C)CN(S(=O)C(C)(C)C)[C@H]1CCO (stereo partly specified)	-3	-1	0	-1	-2	.	.
Cc1ccccc1-c1nnc(-c2cccs2)o1	1	9	1	7.7*	1.3*	1	8.6*
CN(Cc1ccccc1)C(=O)OCc1cn(Cc2cccc(Cl)c2)nn1	-3	-1	0	-2	-1	.	.
CC1ON=C(c2ccccn2)N(Cc2ccc(S(C)(=O)=O)cc2)C1=O (stereo unspecified)	-2	2	0	10*	-2	0	0
Cc1onc(-c2ccccc2Cl)c1C(=O)O/N=C(\N)c1ccccc1	1	1	-5	-2	-1	.	.
Cc1cccc(C)c1Nc1nnc(SCc2nc3ccccc3s2)s1	4	13*	2	12*	0.9*	1	11*
Cc1ccc(S(=O)(=O)Nc2c(C(=O)O)[nH]c3ccccc23)c(C)c1	0	5	0	6.7*	1.1*	0	2
O=C(NCc1ccccc1)C(c1cc2ccccc2o1)n1c(=O)c(-c2ccco2)nc2ccccc21 (stereo unspecified)	2	11*	3.9*	9.6*	2.5*	1	11*
CCOC(=O)c1sc(NC(=O)c2ccc(C)o2)nc1C	4	11*	4	8.8*	0	1	8.6*
Cc1ccc(C(=O)c2oc3ccccc3c2N)cc1	2	11*	1	9.5*	1	1	9.7*
Cc1ccc(NCc2nc3ccccc3n2C)c(C)c1	2	12*	3.7*	12*	1	1	11*
c1ccc(C2=NN(c3ccccc3)CC2)cc1	5	11*	2	6.7*	1	0	4
CC(=O)c1ccc(OC(C)c2nc3ccccc3s2)cc1 (stereo unspecified)	0	5	0	7.7*	1.0*	0	9.6*
O=C(NNc1nc2ccccc2o1)c1ccccc1	4	11*	2	8.2*	0	1	4
Cc1cc(C)c(S(=O)(=O)/N=C2\C=C(NS(=O)(=O)c3ccccc3)C(=O)c3ccccc32)c(C)c1	-3	0	0	8.0*	0.9*	0	1
COc1ccc(OCc2cc(C(=O)N3CCCC(OC)C3)no2)c2ccccc12 (stereo unspecified)	2	6	3	4	0	.	.
COc1ccccc1C(=O)Nc1ccc2c(c1)OCO2	3	9	3	8.0*	1.6*	1	10*
CC(C)C[C@@H](CN1CCCC1CN1C(=S)NC[C@@H]1Cc1ccccc1)N1C[C@H](Cc2ccc(O)cc2)N(CCc2ccccc2)C1=S (stereo partly specified)	-3	-2	2	-1	-1	.	.
CCc1ccc(OCc2nc(-c3ccccn3)no2)c(Br)c1	1	8	7.1*	7.7*	1.0*	1	6.4*
CSCCCNC(=O)c1cn(C(C)c2ccccc2)nn1 (stereo unspecified)	-5	-3	0	-3	-1	.	.
O=C(N/N=C/c1ccccn1)c1ccc(NC(=O)c2ccc(F)cc2)cc1	-1	-2	-1	1	-1	.	.
COC(=O)[C@]12C[C@H](CC(=O)NCc3ccc(C)o3)C(=O)N(Cc3ccccc3)C1=C[C@H](C1CCCC1)O[C@@H]2C	-8	-3	0	-2	-1	.	.
CCc1ccccc1NC(=O)c1onc(C)c1Cl	-4	2	1	9.4*	0	0	2
CCCCNCc1nc2ccccc2c(=O)[nH]1	5	2	0	-1	-1	.	.
O=C(Cn1ncc(N2CCOCC2)c(Cl)c1=O)c1ccc(Cl)cc1	1	0	0	0	-1	.	.
SMILES	SMARCA2 act	hgDAF-12 ag	DAX1 StAR inh	hcDAF12 agonist	ssDAF-12 act	LXR ag	hcDAF12 ag
O=C1C(=Cc2ccco2)C(=O)c2ccccc21	7	10	1	7.3*	0	0	2
Cc1nc2c(c(N3CCOCC3)n1)OCC(=O)N2	2	1	0	0	-1	.	.
CCCCCCCCN1C(=O)[C@@H](CC(=O)N2CCN(C(=O)c3ccco3)CC2)C[C@@]2(C(=O)OC)C1=C[C@H](C1CCCC1)O[C@@H]2C	-3	1	0	0	-1	.	.
O=C(OCc1cn(Cc2ccccc2Cl)nn1)N1CCOCC1	3	3	0	-1	0	.	.
O=C(Cc1ccccc1[N+](=O)[O-])Nc1ccc(S(=O)(=O)N2CCCC2)cc1	-2	2	1	9.7*	1.0*	0	5
Cc1cccc(N=C2NN=C(c3c(C)[nH]c4ccccc34)CS2)c1	-5	2	-1	7.9*	-1	0	3
Cc1ccc(NC(=O)CNCc2ccccc2Cl)cc1S(=O)(=O)N(C)C	1	2	0	2	-1	.	.
Cc1ccc(/C=C/c2nc3ccccc3s2)s1	4	2	1	9.4*	0	1	19*
COc1ccc(C(=O)/C=C/c2ccc3c(c2)OCCO3)cc1	0	2	0	0	0	.	.
CCCCCCCCN1C(=O)[C@H](CC(=O)NCc2ccc(C)o2)C[C@@]2(C(=O)OCC)CCC=C12	2	0	0	-1	-1	.	.
CC(C)(C)c1ccc(C(=O)NCC(=O)OCC(=O)N2CCN(S(=O)(=O)c3ccc(Cl)cc3)CC2)cc1	1	3	2	15*	0	0	3
O=C(NCC1CCCO1)c1cc2c(s1)CCC2 (stereo unspecified)	2	4	2	7.7*	-2	0	2
CCCC(C)C(=O)NC1CCCCN(Cc2ccccc2C)C1=O (stereo unspecified)	0	2	0	-3	-1	.	.
Cc1ccc(-c2cccc3[nH]cc(C)c23)s1	-2	3	-1	0	0	.	.
COC(=O)[C@H](C(C)C)N1Cc2nnn(Cc3ccc(C)cc3)c2-c2cc(F)ccc2S1(=O)=O	-4	-3	-1	0	-1	.	.
O=C(CCCOc1ccccc1)N1CCN(c2ccccn2)CC1	2	8	2	10*	0	1	6.4*
